Source: the supplement of paper PMC6555819

Tested on: VDR:RXRa (NR concentration 270 nM, RXRa partner concentration 90 nM)
Assay: PBM binding z-score (relative to random genomic background probes); higher = stronger binding; sequences stand for … in GC…GCGATTGACAGCGTAGAATGAAGG
Method: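 Protein-binding microarray (Agilent 4x180K custom design, double-stranded 60-nt probes: 5' GC cap, 34-nt variable region, 24-nt constant primer region; full probe sequence given). Purified or IVT nuclear receptor:RXRα heterodimers (3:1 NR:RXRα, mostly 270:90 nM) or homodimers were incubated for 1 h in PBS with 2% milk and no ligand, then detected with Alexa488 antibodies. Fluorescence from o1-orientation probes (~5 replicates averaged) was converted to z-scores against 500 random hg19 background probes. Variable regions are seed direct-repeat (DR0–DR5) sites, all their single-nucleotide variants and half-site ablations.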

In order of falling PBM binding z-score:
1. CGTCCAAGGTCAGAGAGTTCAGTGAATGCCGAGT  7.65
2. CGTCCAAGGTCAGCGAGGTCAGTGAATGCCGAGT  7.6
3. ATATGTAGGTTAGCTGGGGTCATACAGACTAGGC  6.08
4. CCTTACGGGTCACGAGGTTATCGCACGACGAGCG  5.31
5. CCTACTAGGCCAAAAAGGTCATTGATGCCGATAA  5.16
6. ATATCTAGGTTATCGGGTCATTCAGTTTGCGCAT  5.12
7. TCTGCTAGGTCAACGAAGGTCAGCTAATCTGCTA  4.97
8. CCTAGCAGGTCAATCTGGGTCACTCAAGGCTTGA  4.94
9. CCTACTGGGTCAAGGTCATTGATCAGTCAAAGCA  4.84
10. GCTAGTTGGTCAGTAAAAGGTCACACAACGGTCG  4.19
11. GCTAGTTGGTCGGTAAAAGGTCACACACCGGTCG  3.89
12. ACGAGCAGGCCAAGGGTCACTCAAGATTAGTCCG  2.72
13. GTACCAAGGTGAAAAGGTCGTTGATGAGTAGGCG  2.59
14. TAGCCTAGGTCATTAAGGGGCCAGTATAGAAAGC  2.52
15. TCTCCTAGGTCAACGATGGTCAGCTAATCTGCTA  2.39
16. TATTGTAGATCAATAGAGGTTAAGAAAGTGCGCT  1.91
17. ATCTCAAGGTAAAGTTCAGTGAAAGATCGATAGA  1.8
18. TCATATAGGTAAATGCTAGGTTAAAGTCCGATCT  1.33
19. TCGAGTAGGTTAGTCGGGACATTCAGCCAACATA  1.19
20. GGAACGAGGGCAAGTTGATAGCCGAGTTTGATGG  1.04
21. TGAATGAGGTTATAAGATCAGGAAACGTTGCAAA  1.01
22. CCAGACAGGTGAAAGGTAACACAGTCTGGTACGC  0.959
23. ATCTCTAGGTAAGACTCAGTTCAGTGAGGAACGC  0.748
24. TCTATTAGTTGATTAGGGCAACCGGAACAGCGGA  0.629
25. TCTTGTAGATCAAGCAGGATAAGAAAGCCTGAGT  0.405
26. ATACCAAGGTGATCGTGAGGTCCTTGATACTAAC  0.32
27. CCTAGCAGGCCAATCTGGGTCACTCATGGCTTGA  0.303
28. TCTTGTAGATCAAGCAGGTTAAGACAGCCTGAGT  0.279
29. CGGCCTAGGTCAGGGCCAGTATAGGAGGAACGTT  0.12
30. GCATATAGGTAATACAAGCTGAAAGTCCGATTGT  -0.105
31. CCTACTGGGCCAAACGTCATTGATTCCAATGCTC  -0.204
32. GCAGACAGGTGAAAAGCAGGTAACTCAGGGTGGC  -0.329
33. CCTACTGGGCCATTCAGAAGTCATTGATCATATG  -0.356
34. CCTCGGAGGACAGAAGGTCGGAGCTGTCCGCTTT  -0.398
35. CGAACTAGATCAGAACAGGACAGTGAAGGATGAT  -0.438
36. GCGACTGGGGCAAAGCAGGTTTCCATAAGGTTGG  -0.475
37. ACAGACAGGTGAGTGAAGCTAACTCAGCTGGACG  -0.513
38. GCTGCTAGATCAGGTTGGTCAGCTAACGGGTACG  -0.639
39. CCTGCTAGGTGAATGGTCAGCTAAAGCAGCTCGC  -0.699
40. TCTGCTAGGACAGTTGGTCAGCTAACGAGCTGCC  -0.792
